Here are results for 8 compounds from PubChem BioAssay.

The nature of assay [1]: optical density shifts of acrAB sulA E. coli – strain DRC41, OD650, 48 h, E. coli filamentation inducer project, primary screen (AID 1152).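 Further: E. coli MC1000 strain DRC41 lacking acrAB efflux pump and sulA.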 The conditions noted are these: higher = more signal, called active from +8 up or from −8 down.
Assay [2] is described as follows: probe aLefty1 binding on compound microarray – biochemical, small-molecule microarray, 635/667 nm fluorescence, primary screen (AID 1153).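 Further: score merges spot fluorescence with signal-to-noise ratio from the scanned slide images.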 The conditions noted are these: higher = more signal.
The nature of assay [3]: plasmodial surface anion channel blockers, osmotic lysis – cell-based, P. falciparum Indochina, OD700, 1 h, primary screen (AID 1154). The conditions noted are these: P. falciparum Indochina infected RBC osmotic lysis, higher = more signal, called active from +8 up or from −8 down.
The nature of assay [4]: plasmodial surface anion channel blockers, osmotic lysis – cell-based, P. falciparum Indochina, OD700, 2 h, primary screen (AID 1155).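 Further: lysis reports solute entry through the parasite surface anion channel PSAC.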 Conditions: P. falciparum Indochina infected erythrocytes, higher = more signal, called active from +8 up or from −8 down.
A short description of assay [5]: changes in parasitized red cell lysis, either direction – P. falciparum Indochina, OD700, 3 h, PSAC antagonist project, primary screen (AID 1156). Conditions: P. falciparum-infected erythrocytes, osmotic lysis, higher = more signal, called active from +8 up or from −8 down.
Assay [6] is described as follows: plasmodial surface anion channel blockers, osmotic lysis – cell-based, P. falciparum Indochina, OD700, 18 h, primary screen (AID 1157). The conditions noted are these: P. falciparum Indochina infected erythrocytes, osmotic lysis OD700, 18 h; higher = more signal, called active from +8 up or from −8 down.
The nature of assay [7]: S6 kinase pathway phospho-S6 level changes – cell-based, A549, cytoblot, luminescence, serum-stimulated, primary screen (AID 1158).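 Further: serum-stimulated A549 lung adenocarcinoma cells; signal is phosphorylated S6 detected by cytoblot immunostaining with HRP secondary.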 The conditions noted are these: 5 h, higher = more signal.
For assay [8], the target named is NADPH oxidase 2 (Homo sapiens) (UniProt P04839). The assay can be described thus: compounds shifting NOX2 Amplex Red fluorescence – cell-based, HEK293-NOX2, PMA-stimulated, NOX inhibitor project, primary screen (AID 1159). Further: test concentration not given here. The conditions noted are these: 45 min, higher = more signal, called active from +8 up or from −8 down.
Assay [9] concerns the target NADPH oxidase 4 (Homo sapiens) (UniProt Q9NPH5). In words: compounds shifting NOX4 Amplex Red fluorescence – cell-based, HEK293-NOX4, tetracycline-induced, NOX inhibitor project, primary screen (AID 1160). Conditions: HEK293-NOX4, Amplex Red H2O2 fluorescence, 45 min; higher = more signal, called active from +8 up or from −8 down.
For assay [10], the target named is NADPH oxidase 5 (Homo sapiens) (UniProt Q96PH1). In words: compounds shifting NOX5 Amplex Red fluorescence – cell-based, HEK293-NOX5, NOX inhibitor project, primary screen (AID 1161). The conditions noted are these: HEK293-NOX5, ionomycin, 45 min, higher = more signal.
A short description of assay [11]: compound effects on lung adenocarcinoma cell viability – A549, calcein-AM fluorescence, 48 h, basal, profiling panel (AID 1162). Further: test concentration not given here. Conditions: higher = more signal.
Assay [12] can be described thus: compound effects on differentiated 3T3-L1 adipocyte viability – cell-based, 3T3-L1 adipocytes, calcein-AM fluorescence, 48 h, basal, profiling panel (AID 1163). Further: test concentration not given here. The conditions noted are these: 3T3-L1 adipocytes viability, higher = more signal.
A short description of assay [13]: compound effects on hepatocellular carcinoma cell viability – HepG2, calcein-AM fluorescence, 48 h, basal, profiling panel (AID 1164). Further: test concentration not given here. Conditions: higher = more signal.
Assay [14] is described as follows: compound effects on multiple myeloma cell viability – MM1S, calcein-AM fluorescence, 48 h, basal, profiling panel (AID 1165). Further: test concentration not given here. Conditions: higher = more signal.
The nature of assay [15]: calcein-AM signal in unstimulated myeloma cells – cell-based, calcein-AM fluorescence, 48 h, PK04 Diversity Set, profiling panel (AID 1166).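 Further: cells grown under basal conditions without added stimulus; test concentration not given here.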 The conditions noted are these: RPMI8226 myeloma viability, higher = more signal.
A short description of assay [16]: JC-1 mitochondrial signal, unstimulated HepG2 cells – cell-based, JC-1 fluorescence, 24 h, 100 nL compound, profiling panel (AID 1167). Further: test concentration not given here. Conditions: HepG2 mitochondrial potential, higher = more signal.
Assay [17] in a line: JC-1 mitochondrial signal, unstimulated adipocytes – cell-based, JC-1 fluorescence, 3T3-L1 adipocytes, 24 h, 100 nL compound, profiling panel (AID 1168). Further: test concentration not given here. The conditions noted are these: JC-1 mitochondrial fluorescence, higher = more signal, called active from +8 up or from −8 down.
A short description of assay [18]: JC-1 mitochondrial signal, unstimulated myeloma cells – cell-based, JC-1 fluorescence, RPMI8226, 24 h, 100 nL compound, profiling panel (AID 1169). Further: test concentration not given here. The conditions noted are these: JC-1 mitochondrial potential fluorescence, higher = more signal.
Assay [19] is described as follows: JC-1 mitochondrial signal, unstimulated MM1S myeloma – cell-based, JC-1 fluorescence, 24 h, 100 nL compound, profiling panel (AID 1170). Further: test concentration not given here. Conditions: MM1S mitochondrial potential, higher = more signal.
Assay [20] can be described thus: resazurin metabolic signal in A549 cells – cell-based, resazurin fluorescence, 24 h, PK04 Diversity Set, profiling panel (AID 1171). Further: test concentration not given here. Conditions: A549 viability, higher = more signal, called active from +8 up or from −8 down. (The colour change of resazurin is a common sign of viable cells or microbes.)

SMILES strings stand for the structures. Calls of active or inactive are those of the source.

Chain of NADPH oxidase 2 (Homo sapiens) (P04839 whole entry, looked up): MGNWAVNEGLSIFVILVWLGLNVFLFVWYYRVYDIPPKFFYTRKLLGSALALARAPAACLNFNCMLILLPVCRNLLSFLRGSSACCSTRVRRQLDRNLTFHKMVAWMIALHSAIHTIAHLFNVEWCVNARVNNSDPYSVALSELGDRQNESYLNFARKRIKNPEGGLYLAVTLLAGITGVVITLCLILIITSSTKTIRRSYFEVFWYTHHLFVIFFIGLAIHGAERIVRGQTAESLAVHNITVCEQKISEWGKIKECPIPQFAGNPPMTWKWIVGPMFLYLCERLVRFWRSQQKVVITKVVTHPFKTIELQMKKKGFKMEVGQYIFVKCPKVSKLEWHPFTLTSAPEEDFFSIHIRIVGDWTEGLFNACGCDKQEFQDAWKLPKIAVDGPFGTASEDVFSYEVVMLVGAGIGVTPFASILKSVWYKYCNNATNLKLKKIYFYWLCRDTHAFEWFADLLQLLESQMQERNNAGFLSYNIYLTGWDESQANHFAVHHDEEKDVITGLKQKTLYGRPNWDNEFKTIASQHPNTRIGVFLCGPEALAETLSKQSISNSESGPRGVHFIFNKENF
Chain of NADPH oxidase 4 (Homo sapiens) (Q9NPH5 whole entry, looked up): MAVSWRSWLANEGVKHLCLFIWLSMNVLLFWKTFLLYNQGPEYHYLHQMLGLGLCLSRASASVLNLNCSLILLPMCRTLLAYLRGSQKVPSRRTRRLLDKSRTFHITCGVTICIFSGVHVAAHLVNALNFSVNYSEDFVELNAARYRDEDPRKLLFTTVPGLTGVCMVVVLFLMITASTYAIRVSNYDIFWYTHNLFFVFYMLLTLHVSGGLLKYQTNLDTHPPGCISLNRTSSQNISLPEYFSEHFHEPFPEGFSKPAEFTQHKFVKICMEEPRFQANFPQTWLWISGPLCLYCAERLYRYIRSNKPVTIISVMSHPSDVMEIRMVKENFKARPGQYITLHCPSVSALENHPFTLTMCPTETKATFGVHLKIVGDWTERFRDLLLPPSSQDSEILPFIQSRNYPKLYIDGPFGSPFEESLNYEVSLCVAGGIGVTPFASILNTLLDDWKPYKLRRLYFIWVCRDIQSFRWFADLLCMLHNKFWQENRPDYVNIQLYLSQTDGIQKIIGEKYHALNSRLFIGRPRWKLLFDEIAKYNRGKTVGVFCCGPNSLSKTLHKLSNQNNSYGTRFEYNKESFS
Chain of NADPH oxidase 5 (Homo sapiens) (Q96PH1 whole entry, looked up): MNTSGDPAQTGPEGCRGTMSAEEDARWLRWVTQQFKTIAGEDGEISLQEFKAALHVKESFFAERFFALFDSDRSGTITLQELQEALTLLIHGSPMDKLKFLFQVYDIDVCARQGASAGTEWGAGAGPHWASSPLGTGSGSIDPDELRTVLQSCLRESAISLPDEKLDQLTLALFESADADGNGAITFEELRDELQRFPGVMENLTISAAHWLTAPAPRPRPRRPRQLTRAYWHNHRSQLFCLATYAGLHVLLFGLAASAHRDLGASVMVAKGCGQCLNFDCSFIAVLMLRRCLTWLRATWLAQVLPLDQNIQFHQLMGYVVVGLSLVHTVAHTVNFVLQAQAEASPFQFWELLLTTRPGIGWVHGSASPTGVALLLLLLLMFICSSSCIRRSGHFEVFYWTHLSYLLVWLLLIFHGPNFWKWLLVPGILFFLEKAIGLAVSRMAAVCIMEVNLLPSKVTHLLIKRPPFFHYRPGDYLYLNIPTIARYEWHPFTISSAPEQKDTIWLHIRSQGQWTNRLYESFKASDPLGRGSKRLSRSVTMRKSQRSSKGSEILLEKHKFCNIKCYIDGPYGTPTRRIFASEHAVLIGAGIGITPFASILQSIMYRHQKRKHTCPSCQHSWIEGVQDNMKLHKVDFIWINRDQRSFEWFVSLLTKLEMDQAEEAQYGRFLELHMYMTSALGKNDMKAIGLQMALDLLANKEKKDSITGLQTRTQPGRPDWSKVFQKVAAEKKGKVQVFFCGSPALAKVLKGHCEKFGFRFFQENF

For the compound `CCCCN1CC=CC23O[C@@H]4/C=C\CCCOC(=O)C4[C@H]2C(=O)N(C(CO)C(C)C)[C@@H]3C1=O` (stereo not given in full), the z-score in assay [1] was -0.539 (inactive); in assay [3], 1.47 (inactive); in [4] it was 0.701 (inactive); in [5], 0.434 (inactive); in assay [6], 0.505 (inactive); in assay [7], -0.515. The z-score in [8] was 1.71 (inactive); in assay [9], 0.808 (inactive); in assay [10] it was 1.69; in [11], 0.374; in assay [12], 0.265; in assay [13], -0.0249. Also, the z-score in [14] was 0.201; in assay [15] it was 0.463; in [16] it was -0.945; in assay [17], -0.525 (inactive); in assay [18], -0.4; in assay [19], -0.608. Besides, the z-score in assay [20] is -0.61 (inactive). The same compound gave a composite z-score in [2] of -0.178.

`CC(C)(C)N1CC=CC23O[C@@H]4/C=C\CCCOC(=O)C4[C@H]2C(=O)N(CCCCCO)[C@@H]3C1=O` (stereo not given in full): the z-score in assay [1] is -0.81 (inactive); in [3] it was 0.373 (inactive); in assay [4], 0.135 (inactive); in [5] it was -1.09 (inactive); in assay [6] it was 0.0116 (inactive); in [7], -0.786. The z-score in assay [8] is 1.16 (inactive); in assay [9], 0.0398 (inactive); in assay [10] it was 1.21; in assay [11], -0.373; in assay [12], 1.03; in assay [13], -0.927. Further, the z-score was 1.59 in [14]; 0.382 in assay [15]; -0.0838 in assay [16]; 0.186 (inactive) in [17]; 0.116 in assay [18]; -0.00811 in assay [19]. Moreover, the z-score in assay [20] is -0.543 (inactive). Also, in assay [2], the composite z-score is -0.191.

`CC(C)(C)OC(=O)CC[C@]1(C(=O)NCC(O)CO)N=C(c2ccc(OCCCO)cc2)O[C@H]1c1ccccc1N=[N+]=[N-]` (stereo not given in full): the z-score in [1] is 0.618 (inactive); in [3], 29.9 (active); in assay [4], 27.1 (active); in assay [5], 1.38 (inactive); in assay [6] it was 6.1 (inactive); in assay [7], -0.465. In addition, the z-score is -3.04 (inactive) in assay [8]; 1.04 (inactive) in [9]; -1.68 in assay [10]; 0.0239 in assay [11]; 0.809 in [12]; 0.324 in assay [13]. The z-score was -0.312 in [14]; -0.198 in [15]; 0.0858 in assay [16]; 2.2 (inactive) in assay [17]; -0.832 in assay [18]; -0.591 in assay [19]. Besides, in assay [20], the z-score was 0.35 (inactive). The compound further came in with a composite z-score in assay [2] of 0.215.

On to `COc1ccc([Si](C)(C)[C@H]2[C@H](CC(=O)N3CCC[C@H]3CO)O[C@@]3(C(=O)N(Cc4ccc(N5CCCCC5=O)cc4)c4ccccc43)[C@@H]2C)cc1`, for which the z-score in assay [1] is 1.5 (inactive); in assay [3], 7.73 (inactive); in assay [4], 1.66 (inactive); in [5], 2.12 (inactive); in [6], 1.02 (inactive); in [7], 0.287. For the same compound, the z-score in assay [8] was 1.52 (inactive); in assay [9], 1.03 (inactive); in [10], 2.69; in assay [11] it was -0.288; in assay [12], 0.954; in [13], -0.531. The z-score in assay [14] is -1.74; in assay [15] it was -3.5; in assay [16], 3.5; in assay [17] it was -0.774 (inactive); in [18] it was -1.02; in assay [19], -0.184. The z-score in [20] was -0.421 (inactive). Moreover, in assay [2], the composite z-score was determined as 0.44.

In the case of `COCCn1c(C(=O)N(C)C)cc2c1C[C@H]1CN(C(=O)c3ccccc3)[C@@](Cc3ccc(OC)cc3)(C(=O)OC)[C@@H]21`, the z-score was -1.18 (inactive) in assay [1]; 5.82 (inactive) in [3]; 0.846 (inactive) in assay [4]; 1.36 (inactive) in [5]; 1.23 (inactive) in assay [6]; -0.164 in assay [7]. For the same compound, the z-score is 0.556 (inactive) in [8]; 1.43 (inactive) in assay [9]; 1.24 in assay [10]; -0.615 in assay [11]; -0.61 in [12]; 0.33 in assay [13]. Also, the z-score is -0.479 in assay [14]; -0.843 in assay [15]; 0.564 in assay [16]; -0.722 (inactive) in assay [17]; 0.0961 in assay [18]; -1.52 in assay [19]. The z-score in assay [20] was -0.437 (inactive). For the same compound, in assay [2], the composite z-score came out at 0.256.

As for `CCOC(=O)C[C@H]1[C@H](OC(=O)Cc2ccc3c(c2)OCO3)[C@@H](NC(=O)c2ccc3ccccc3n2)c2cc(OCCCO)ccc2N1C(=O)Cc1ccc(OC)cc1`, the z-score is 2.14 (inactive) in assay [1]; 21.8 (active) in assay [3]; 5.31 (inactive) in assay [4]; -0.997 (inactive) in assay [5]; 0.0217 (inactive) in [6]; 2.03 in [7]. Moreover, the z-score in assay [8] was -1.47 (inactive); in assay [9] it was 0.824 (inactive); in [10] it was 0.159; in assay [11], 0.703; in assay [12], 0.867; in assay [13], 1.03. Further, the z-score is 0.406 in assay [14]; -0.603 in assay [15]; 2.42 in [16]; -0.115 (inactive) in assay [17]; 0.167 in [18]; -0.882 in assay [19]. Also, the z-score in assay [20] is -0.64 (inactive). Further, the composite z-score in assay [2] is -0.0573.

As to `COC(=O)[C@]1(Cc2ccccc2)N=C(c2ccc(OCCCO)cc2)O[C@@H]1c1ccccc1CN=[N+]=[N-]`, the z-score in assay [1] is -1.03 (inactive); in assay [3], 27.2 (active); in assay [4], 24.7 (active); in assay [5], 0.765 (inactive); in [6], 4.7 (inactive); in [7], 0.614. Also, the z-score in assay [8] was -4.51 (inactive); in assay [9], -1.36 (inactive); in [10], -2.36; in assay [11], -3.63; in [12], 0.748; in assay [13], -5.37. In addition, the z-score in assay [14] is -3.55; in [15] it was -3.97; in assay [16], -2.4; in [17], -0.876 (inactive); in assay [18], -1.12; in assay [19], -1.34. Further, the z-score in assay [20] was -4.59 (inactive). In [2], this compound gave a composite z-score of 0.25.

For the compound `CC=CC(O)C1C=CC2C(=O)NC(=O)C2N1Nc1ccc(Cl)cc1Cl` (stereo not given), the z-score in [1] is -1.56 (inactive); in assay [3], 0.76 (inactive); in assay [4], 0.786 (inactive); in assay [5] it was 0.0682 (inactive); in [6], 1.29 (inactive); in assay [7], -0.637. The z-score is -1.35 (inactive) in assay [8]; -4.61 (inactive) in assay [9]; -3.02 in assay [10]; -1.54 in [11]; -0.883 in assay [12]; -1.14 in assay [13]. Further, the z-score is -0.866 in assay [14]; -0.624 in assay [15]; -2.04 in [16]; -1.04 (inactive) in assay [17]; 0.501 in [18]; -0.446 in [19]. The z-score in assay [20] is -0.458 (inactive). The compound further registered a composite z-score in assay [2] of 0.169.
